# Assay results taken from the supplement of paper PMC12645437, “Orthogonal IMiD-Degron Pairs Induce Selective Protein Degradation in Cells” (ACS Chemical Biology, 2025).
# In all, about 8,300 sequences were measured (“log2 fold change of degron read counts, EGFP-low vs EGFP+ sorted cells (limma voom), compound-induced degradation”: median about -1.1, highest 2% from about 3.2 on). Shown is part of a subset that was picked to be rich in the highest values.
# T1: CRBN, Q96SW2
# T1 chain: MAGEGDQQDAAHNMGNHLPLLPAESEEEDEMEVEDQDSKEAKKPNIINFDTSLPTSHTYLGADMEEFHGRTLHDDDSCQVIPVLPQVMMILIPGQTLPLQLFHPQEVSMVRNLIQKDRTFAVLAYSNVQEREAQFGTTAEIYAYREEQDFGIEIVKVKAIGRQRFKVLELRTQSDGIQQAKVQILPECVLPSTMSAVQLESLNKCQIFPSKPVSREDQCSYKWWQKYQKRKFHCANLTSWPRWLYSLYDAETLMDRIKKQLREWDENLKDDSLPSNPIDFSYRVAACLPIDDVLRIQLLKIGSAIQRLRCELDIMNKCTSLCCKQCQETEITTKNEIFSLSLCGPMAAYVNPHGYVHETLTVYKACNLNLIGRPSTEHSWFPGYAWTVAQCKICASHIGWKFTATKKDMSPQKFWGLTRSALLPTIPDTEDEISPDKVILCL
# Target: T1, CRBN, Q96SW2
# Assay: log2 fold change of degron read counts, EGFP-low vs EGFP+ sorted cells (limma voom), compound-induced degradation; higher = more compound-induced degradation of the degron-EGFP fusion; degrons are variants of IKZF1/3 zinc finger 2; compound dose not given here
# Settings: Jurkat, 18 h
# [1] = compound: compound 19 (5-tert-butyl-thalidomide)
# [2] = compound: compound 22 (5-morpholino-thalidomide)
# [3] = compound: compound 33 (diphenyl IMiD analogue)
# 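Further: pooled lentiviral library of zinc finger degron-EGFP fusions in mCherry-positive Jurkat cells, FACS-sorted after compound exposure, with degron abundance counted by next-generation sequencing.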
Sequence,log2 fold change of degron read counts [1],log2 fold change of degron read counts [2],log2 fold change of degron read counts [3],log2 fold change of degron read counts (compound: thalidomide)
"FSCEICGAYFTQKGNLLRHIKL [46F_47S_49E_50I_52G_53A_54Y_55F_67L_, Q9UKT9]",2.46,1.44,1.69,0.848
"FWCPVCGACFTQKGNLLRHIKL [46F_47W_49P_50V_52G_53A_54C_55F_67L_, Q9UKT9]",3.4,3.44,2.56,1.36
"FQCPVCGACFTQKGNLLRHIKL [46F_47Q_49P_50V_52G_53A_54C_55F_67L_, Q9UKT9]",0.553,2.77,2.39,3.46
"FKCPVCGACFTQKGNLLRHIKL [46F_47K_49P_50V_52G_53A_54C_55F_67L_, Q9UKT9]",-0.716,-1.95,-2.51,-0.832
"FQCPQCGACFTQKGNLLRHIKL [46F_47Q_49P_50Q_52G_53A_54C_55F_67L_, Q9UKT9]",-1.4,0.844,0.805,3.26
"FVCPQCGACFTQKGNLLRHIKL [46F_47V_49P_50Q_52G_53A_54C_55F_67L_, Q9UKT9]",-1.94,-0.402,0.593,0.301
"FYCPVCGACFTQKGNLLRHIKL [46F_47Y_49P_50V_52G_53A_54C_55F_67L_, Q9UKT9]",3.26,3.4,2.69,1.29
"FYCNVCGACFTQKGNLLRHIKL [46F_47Y_49N_50V_52G_53A_54C_55F_67L_, Q9UKT9]",1.86,2.44,1.12,-0.449
"FNCPVCGACFTQKGNLLRHIKL [46F_47N_49P_50V_52G_53A_54C_55F_67L_, Q9UKT9]",1.6,0.504,1,-0.0222
"FLCPVCGACFTQKGNLLRHIKL [46F_47L_49P_50V_52G_53A_54C_55F_67L_, Q9UKT9]",0.241,-0.146,1.72,1.62
"FKCPQCGACFTQKGNLLRHIKL [46F_47K_49P_50Q_52G_53A_54C_55F_67L_, Q9UKT9]",-2.36,-3,-3.29,-2.34
"FHCPVCGACFTQKGNLLRHIKL [46F_47H_49P_50V_52G_53A_54C_55F_67L_, Q9UKT9]",2.42,2.44,2.11,0.528
"LDCPICGFWCTQKGNLLRHIKL [46L_47D_49P_50I_52G_53F_54W_55C_67L_, Q9UKT9]",-0.559,-0.625,0.68,1.33
"FACPVCGAVFTQKGNLLRHIKL [46F_47A_49P_50V_52G_53A_54V_55F_67L_, Q9UKT9]",3.09,1.74,1.78,0.502
"FYCPQCGAMFTQKGNLLRHIKL [46F_47Y_49P_50Q_52G_53A_54M_55F_67L_, Q9UKT9]",0.518,0.45,0.601,-1.06
"FCCNVCGAWFTQKGNLLRHIKL [46F_47C_49N_50V_52G_53A_54W_55F_67L_, Q9UKT9]",-1.92,-1.43,-1.27,-1.34

Sequence,log2 fold change of degron read counts [1],log2 fold change of degron read counts [2],log2 fold change of degron read counts [3],log2 fold change of degron read counts (compound: thalidomide)
"FICEVCGADFTQKGNLLRHIKL [46F_47I_49E_50V_52G_53A_54D_55F_67L_, Q9UKT9]",-2.24,-0.906,-0.571,0.184
"FTCDVCGAMFTQKGNLLRHIKL [46F_47T_49D_50V_52G_53A_54M_55F_67L_, Q9UKT9]",-1.4,-0.892,-0.371,-0.84
"LSCNQCGFVCTQKGNLLRHIKL [46L_47S_49N_50Q_52G_53F_54V_55C_67L_, Q9UKT9]",-2.24,-2.61,-2,-2.24
"FRCPVCGACFTQKGNLLRHIKL [46F_47R_49P_50V_52G_53A_54C_55F_67L_, Q9UKT9]",-0.619,0.101,1.52,0.981
"FMCPVCGACFTQKGNLLRHIKL [46F_47M_49P_50V_52G_53A_54C_55F_67L_, Q9UKT9]",-0.624,0.321,2.31,0.962
"FGCPVCGACFTQKGNLLRHIKL [46F_47G_49P_50V_52G_53A_54C_55F_67L_, Q9UKT9]",3.88,3.16,2.81,1.1
"FACPVCGACFTQKGNLLRHIKL [46F_47A_49P_50V_52G_53A_54C_55F_67L_, Q9UKT9]",3.39,1.64,1.85,0.646
"FFCPVCGACFTQKGNLLRHIKL [46F_47F_49P_50V_52G_53A_54C_55F_67L_, Q9UKT9]",3,3.34,2.16,1.3
"FDCPVCGACFTQKGNLLRHIKL [46F_47D_49P_50V_52G_53A_54C_55F_67L_, Q9UKT9]",1.39,-0.358,1.46,1.34
"FCCPVCGACFTQKGNLLRHIKL [46F_47C_49P_50V_52G_53A_54C_55F_67L_, Q9UKT9]",2.37,1.98,2.99,2.06
"FVCDVCGACFTQKGNLLRHIKL [46F_47V_49D_50V_52G_53A_54C_55F_67L_, Q9UKT9]",-1.45,-0.0454,0.676,0.186
"FVCPVCGACFTQKGNLLRHIKL [46F_47V_49P_50V_52G_53A_54C_55F_67L_, Q9UKT9]",-0.46,1.87,2.08,2.53
"FWCDVCGACFTQKGNLLRHIKL [46F_47W_49D_50V_52G_53A_54C_55F_67L_, Q9UKT9]",2.78,3.47,1.12,-0.931
"FHCDVCGACFTQKGNLLRHIKL [46F_47H_49D_50V_52G_53A_54C_55F_67L_, Q9UKT9]",0.383,0.3,-1.01,-2.43
"FSCPVCGACFTQKGNLLRHIKL [46F_47S_49P_50V_52G_53A_54C_55F_67L_, Q9UKT9]",2.64,1.8,2.73,1.07
